Data on six compounds can be found in PubChem BioAssay (Tox21).

Records with an inconclusive call do not appear. Active and inactive are the calls of the source. Unless noted, the call rests on the fitted dose curve; in most records, active means well fitted curve in the direction sought with a large enough effect in the repeat runs; inconclusive means weak or mixed curves; inactive means no such curve, though single readings can be large; an effect the other way counts as inactive or inconclusive.

Assay [1] can be described thus: qHTS assay to identify small molecule that activate the aryl hydrocarbon receptor (AhR) signaling pathway - cell viability counter screen (AID 743086). Further: nearly all actives have a fitted effect of over 45% in size. Further: potency means the concentration at half of the fitted maximal effect. Particulars: HepG2-AhR-luc viability, CellTiter-Fluor, 24 h; series mostly up to 70.3 µM. In a few lines: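 HepG2-AhR-luc (HG2L7.5c1) cells, 4000/well, were preincubated 5 h at 37C, exposed to compound in qHTS format for 24 hr at 37C, then given CellTiter-Fluor for 30 min; viability was read as fluorescence in the reporter wells.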
For orientation: Quantitative high-throughput screening tests each substance at several concentrations.

Assay [2] is described as follows: qHTS assay to identify small molecule antagonists of the peroxisome proliferator-activated receptor gamma (PPARg) signaling pathway - cell viability counter screen (AID 743194). Further: nearly all actives have a fitted effect of over 55% in size. Particulars: PPARg-bla HEK293H viability, CellTiter-Glo luminescence, 17 h, co-treated with 50 nM rosiglitazone; series mostly up to 62.6 µM. Summed up:
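PPARg-UAS-bla HEK293H cells were plated, rested 5 h at 37 C, then treated with compounds plus rosiglitazone (50 nM final) for 17 h at 37 C; viability was then read by CellTiter-Glo luminescence after 30 min at room temperature.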

Assay [3] in a line: qHTS assay for small molecule agonists of the antioxidant response element (ARE) signaling pathway - cell viability counter screen (AID 743203; calls by dose curve; further: nearly all actives have a fitted effect of over 55% in size; further: potency means the concentration at half of the fitted maximal effect). Conditions: ARE-bla HepG2 viability, CellTiter-Glo luminescence, 16 h; series mostly up to 73.3 µM. Summed up: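 Compounds in DMSO were pinned onto ARE-bla HepG2 cells plated 5 hrs earlier at 2,000 cells/well. Sixteen hours later at 37C/5% CO2, CellTiter-Glo was added and luminescence measured after 30 min at room temperature.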

A short description of assay [4]: qHTS assay for small molecule activators of the heat shock response signaling pathway - cell viability counter screen (AID 743209). Further: nearly all actives have a fitted effect of over 50% in size. Conditions: HSE-bla HeLa viability, CellTiter-Glo luminescence, 5 h; series mostly up to 62.6 µM. Summed up:
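Counter screen for cytotoxicity in HeLa HSE-bla reporter cells. Treatment was 5 h at 37 C; viability was detected by luminescent ATP assay (CellTiter-Glo) in the same wells as the beta-lactamase read.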

Assay [5] is described as follows: qHTS assay for small molecule activators of the heat shock response signaling pathway (AID 743210; active means well fitted activation curve with a large enough effect in the signal ratio in the repeat runs, with a control signal flat, not every such curve was filed as active; the % refers to the signal ratio). Particulars: HeLa HSE-bla reporter, beta-lactamase ratio, 5 h; series mostly up to 62.6 µM. Summed up: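 HSE-bla HeLa cells (beta-lactamase reporter under heat shock response elements) were exposed to compounds for 5 h at 37 C, then loaded with LiveBLAzer B/G FRET substrate for 2.5 h at room temperature before fluorescence reading.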

A short description of assay [6]: qHTS assay to identify small molecule agonists of the peroxisome proliferator-activated receptor delta (PPARd) signaling pathway - cell viability counter screen (AID 743211). Further: nearly all actives have a fitted effect of over 55% in size. Conditions: PPARd-bla HEK293H viability, CellTiter-Glo luminescence, 17 h; series mostly up to 62.6 µM. In a few lines: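 Viability was measured as CellTiter-Glo luminescence (30 min, room temperature) in the same wells as the beta-lactamase readout. GeneBLAzer PPARd UAS-bla HEK293H cells received compound after 5 h plating and were incubated 17 h at 37 C.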

Assay [7] concerns the target Peroxisome proliferator-activated receptor delta (Homo sapiens) (UniProt Q03181). The assay can be described thus: qHTS assay to identify small molecule antagonists of the peroxisome proliferator-activated receptor delta (PPARd) signaling pathway (AID 743215; active means well fitted inhibition curve with a large enough effect in the signal ratio in the repeat runs, not every such curve was filed as active; the % refers to the signal ratio;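 further: cells stimulated with agonist L165041 at 300 nM final during compound exposure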). Conditions: HEK293H PPARd-UAS-bla, beta-lactamase FRET ratio, antagonist, 17 h; series mostly up to 62 µM. In a few lines:
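With L165041 present at 300 nM final, compounds were incubated 17 h at 37 C on PPARd UAS-bla HEK293H cells. A FRET-based beta-lactamase substrate was then applied for 2 h at room temperature and fluorescence intensity recorded.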

A short description of assay [8]: qHTS assay to identify small molecule antagonists of the farnesoid-X-receptor (FXR) signaling pathway - cell viability counter screen (AID 743221; active means well fitted cell-killing curve with a large enough effect in the repeat runs, not every such curve was filed as active; further: nearly all actives have a fitted effect of over 50% in size). Conditions: FXR-bla HEK293T viability, CellTiter-Glo luminescence, 16 h; series mostly up to 62.6 µM. In a few lines:
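Cytotoxicity counter screen run in the FXR-bla reporter wells: HEK 293T cells exposed to compound with 50 uM (final) chenodeoxycholic acid for 16 h, 37 C, then viability measured by CellTiter-Glo luminescence after 30 min, room temperature.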

Assay [9] deals with Peroxisome proliferator-activated receptor gamma (Homo sapiens) (UniProt P37231). Put plainly: qHTS assay to identify small molecule antagonists of the peroxisome proliferator-activated receptor gamma (PPARg) signaling pathway (AID 743191; calls by dose curve; further: nearly all actives have a fitted effect of over 30% in size). Conditions: HEK293H PPARg-UAS-bla, beta-lactamase ratio, antagonist, 17 h; series mostly up to 62.6 µM. In a few lines: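 GeneBLAzer PPARg UAS-bla HEK293H cells carrying a UAS-driven beta-lactamase reporter were plated at 3000 cells/well, preincubated 5 h at 37C, then given compound for 17 h at 37C; LiveBLAzer B/G FRET substrate was read after 1 h at room temperature.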

Assay [10] is described as follows: qHTS assay for small molecule agonists of the antioxidant response element (ARE) signaling pathway (AID 743202; active means well fitted activation curve with a large enough effect in the signal ratio in the repeat runs, not every such curve was filed as active; the % refers to the signal ratio; further: potency means the concentration at half of the fitted maximal effect). Particulars: HepG2 ARE-bla reporter, beta-lactamase FRET, 16 h; series mostly up to 73.3 µM. Summed up:
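Read-out: LiveBLAzer B/G FRET substrate fluorescence after 2 h at room temperature, following 16 h compound treatment at 37 C of HepG2 cells carrying an ARE-driven beta-lactamase reporter.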

Assay [11] in a line: qHTS assay to identify small molecule antagonists of the peroxisome proliferator-activated receptor delta (PPARd) signaling pathway - cell viability counter screen (AID 743213). Further: nearly all actives have a fitted effect of over 50% in size. Particulars: PPARd-bla HEK293H viability, CellTiter-Glo luminescence, 17 h; series mostly up to 62 µM. Summed up: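 HEK293H PPARd UAS-bla cells, 5 h pre-incubation, compound + L165041 300 nM final, 17 h 37 C; B/G FRET substrate 2 h RT; then CellTiter-Glo 30 min RT, luminescence.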

Assay [12] can be described thus: qHTS assay to identify small molecule agonists of the farnesoid-X-receptor (FXR) signaling pathway - cell viability counter screen (AID 743218). Further: nearly all actives have a fitted effect of over 45% in size. Conditions: FXR-bla HEK293T viability, CellTiter-Glo luminescence, 16 h; series mostly up to 62.6 µM. Summed up:
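After 16 h at 37 C with test compounds, FXR-bla HEK 293T cells were given LiveBLAzer B/G substrate for 2 h at RT and then CellTiter-Glo; luminescence was taken after 30 min.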

Assay [13] deals with Vitamin D3 receptor (Homo sapiens) (UniProt P11473). Put plainly: qHTS assay to identify small molecule agonists of the vitamin D receptor (VDR) signaling pathway (AID 743222; calls by dose curve). Particulars: HEK293T VDR-UAS-bla, beta-lactamase FRET ratio, 16 h; series mostly up to 63.5 µM. Summed up: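 VDR-bla cells were seeded, left 4 h, treated with compounds in DMSO for 16 h, incubated 2 h at RT with B/G FRET substrate, and read for fluorescence.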

The target is the same in assay [14]. Put plainly: qHTS assay to identify small molecule antagonists of the vitamin D receptor (VDR) signaling pathway (AID 743223; active means well fitted inhibition curve with a large enough effect in the signal ratio in the repeat runs, not every such curve was filed as active; the % refers to the signal ratio). Particulars: VDR-UAS-bla HEK293T, beta-lactamase FRET ratio, 16 h; series mostly up to 61 µM. Summed up:
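Antagonist mode: compound added to VDR-bla cells alongside agonist 1alpha,25-dihydroxyvitamin D3 (3 nM final), incubation 16 h at 37C. Read-out is LiveBLAzer FRET fluorescence, 2 h at room temperature.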

Assay [15] concerns the target Peroxisome proliferator-activated receptor delta (Homo sapiens) (UniProt Q03181). Put plainly: qHTS assay to identify small molecule agonists of the peroxisome proliferator-activated receptor delta (PPARd) signaling pathway (AID 743212; calls by dose curve). Conditions: HEK293H PPARd-UAS-bla, beta-lactamase FRET ratio, 17 h; series mostly up to 62.6 µM. In a few lines:
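GeneBLAzer PPARd UAS-bla HEK293H cells (beta-lactamase reporter under UAS control), plated and rested 5 h at 37 C, then exposed to compounds in DMSO at 37 C; LiveBLAzer B/G FRET substrate added, 2 h room temperature, fluorescence read.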

Assay [16] addresses Bile acid receptor (Homo sapiens) (UniProt Q96RI1). Put plainly: qHTS assay to identify small molecule antagonists of the farnesoid-X-receptor (FXR) signaling pathway (AID 743217; active means well fitted inhibition curve with a large enough effect in the signal ratio in the repeat runs, not every such curve was filed as active; the % refers to the signal ratio). Conditions: HEK293T FXR-UAS-bla, beta-lactamase ratio, CDCA-stimulated, 16 h; series mostly up to 62.6 µM. Summed up: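 In this cell-based antagonist screen, inhibition of CDCA-driven (50 uM final) UAS-beta-lactamase expression in HEK 293T cells was measured by FRET fluorescence following 16 h compound exposure at 37 °C.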

Assay [17] has the same target. Put plainly: qHTS assay to identify small molecule agonists of the farnesoid-X-receptor (FXR) signaling pathway (AID 743220; active means well fitted activation curve with a large enough effect in the signal ratio in the repeat runs, not every such curve was filed as active; the % refers to the signal ratio). Conditions: HEK293T FXR-UAS-bla, beta-lactamase FRET ratio, 16 h; series mostly up to 62.6 µM. Summed up:
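Beta-lactamase reporter under UAS control in GeneBLAzer FXR HEK 293T cells (5000/well) measured with LiveBLAzer FRET substrate after 2 h at room temperature. Compound exposure lasted 16 h at 37C.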

Chain of Vitamin D3 receptor (Homo sapiens) (P11473 whole entry, looked up): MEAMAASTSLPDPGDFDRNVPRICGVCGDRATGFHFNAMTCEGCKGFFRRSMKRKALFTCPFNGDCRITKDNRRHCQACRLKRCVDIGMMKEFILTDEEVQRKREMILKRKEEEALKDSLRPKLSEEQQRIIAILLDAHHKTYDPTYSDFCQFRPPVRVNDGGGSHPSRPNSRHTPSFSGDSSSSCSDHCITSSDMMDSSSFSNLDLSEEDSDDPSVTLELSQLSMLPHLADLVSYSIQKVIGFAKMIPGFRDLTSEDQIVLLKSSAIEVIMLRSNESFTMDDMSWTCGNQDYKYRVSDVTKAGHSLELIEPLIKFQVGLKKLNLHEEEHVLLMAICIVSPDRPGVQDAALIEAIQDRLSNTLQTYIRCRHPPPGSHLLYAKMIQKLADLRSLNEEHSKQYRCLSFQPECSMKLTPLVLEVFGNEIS
Chain of Bile acid receptor (Homo sapiens) (Q96RI1 whole entry, looked up): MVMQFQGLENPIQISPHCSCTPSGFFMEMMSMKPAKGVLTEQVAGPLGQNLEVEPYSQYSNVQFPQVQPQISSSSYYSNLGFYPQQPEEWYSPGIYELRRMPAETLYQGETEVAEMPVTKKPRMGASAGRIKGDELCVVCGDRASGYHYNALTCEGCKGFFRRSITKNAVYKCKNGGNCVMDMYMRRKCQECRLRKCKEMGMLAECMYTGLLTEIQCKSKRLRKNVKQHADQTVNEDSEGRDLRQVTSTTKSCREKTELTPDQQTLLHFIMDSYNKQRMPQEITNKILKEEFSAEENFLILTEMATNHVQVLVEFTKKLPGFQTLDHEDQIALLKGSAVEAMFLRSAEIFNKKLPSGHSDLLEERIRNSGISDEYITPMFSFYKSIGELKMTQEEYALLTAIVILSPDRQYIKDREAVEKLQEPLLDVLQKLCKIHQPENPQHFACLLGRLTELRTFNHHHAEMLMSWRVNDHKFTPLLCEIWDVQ
Chain of Peroxisome proliferator-activated receptor delta (Homo sapiens) (Q03181 whole entry, looked up): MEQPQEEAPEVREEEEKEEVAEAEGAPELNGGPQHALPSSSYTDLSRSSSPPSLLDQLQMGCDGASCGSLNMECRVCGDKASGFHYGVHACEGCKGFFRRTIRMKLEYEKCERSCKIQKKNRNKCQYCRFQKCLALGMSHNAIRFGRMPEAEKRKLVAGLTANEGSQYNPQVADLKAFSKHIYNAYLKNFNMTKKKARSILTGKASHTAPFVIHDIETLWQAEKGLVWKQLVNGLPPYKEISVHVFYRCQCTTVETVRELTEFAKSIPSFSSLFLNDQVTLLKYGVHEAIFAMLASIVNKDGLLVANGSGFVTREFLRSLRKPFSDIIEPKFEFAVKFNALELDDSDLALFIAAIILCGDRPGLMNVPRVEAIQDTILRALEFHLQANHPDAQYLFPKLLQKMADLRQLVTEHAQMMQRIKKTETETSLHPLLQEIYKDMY
Chain of Peroxisome proliferator-activated receptor gamma (Homo sapiens) (P37231 whole entry, looked up): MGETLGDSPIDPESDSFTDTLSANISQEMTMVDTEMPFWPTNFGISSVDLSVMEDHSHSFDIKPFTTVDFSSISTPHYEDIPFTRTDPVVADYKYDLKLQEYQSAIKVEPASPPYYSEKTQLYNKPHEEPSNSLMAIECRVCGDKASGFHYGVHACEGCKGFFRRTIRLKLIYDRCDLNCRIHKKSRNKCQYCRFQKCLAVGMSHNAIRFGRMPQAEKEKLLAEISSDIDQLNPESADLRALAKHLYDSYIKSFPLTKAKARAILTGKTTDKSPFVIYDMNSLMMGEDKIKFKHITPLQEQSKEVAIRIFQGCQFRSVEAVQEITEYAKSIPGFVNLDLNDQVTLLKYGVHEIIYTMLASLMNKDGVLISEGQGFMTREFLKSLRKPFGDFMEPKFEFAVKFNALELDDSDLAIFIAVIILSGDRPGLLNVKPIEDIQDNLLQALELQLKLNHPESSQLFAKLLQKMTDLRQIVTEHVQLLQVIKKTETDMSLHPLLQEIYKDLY

For `CCc1cc(C2=C(C(=O)O)N(c3ccccc3C(F)(F)F)S(=O)(=O)c3ccccc32)cc2c1OCO2`, the Potency in assay [1] is 21.4 µM (active); in [3] it was 6.04 µM (active). Further, the Potency entry in assay [2], in assay [4], in assay [5], in assay [6], in assay [7] and in [8] was “inactive” each time.
As for `COCCCN1CCC(NC(=O)c2cc(Cl)c(N)c3c2OCC3)CC1`, the Potency result in assay [9], in assay [2], in assay [10], in assay [3], in assay [5] and in assay [6] was “inactive” in each case. For the same compound, the Potency result in assay [11], in assay [12], in assay [8] and in [13] was “inactive” each time. Also, the result in assay [14] was inactive.
In the case of `CN(C)CCOC(c1ccccc1)c1ccc(Br)cc1` (configuration not stated), the Potency result in assay [3], in [4], in assay [5], in assay [15], in assay [16] and in assay [17] was “inactive” in each case. Besides, the Potency entry in assay [13] was “inactive”. The result in [14] was inactive.
Consider `CC(C)(O)c1ccc(CNC(=O)c2cccnc2Oc2ccc(F)cc2)cc1`, for which the Potency entry in [1], in assay [2], in [3], in assay [4], in assay [5] and in assay [15] was “inactive” in each case. In addition, the Potency result in assay [11], in [7], in assay [12] and in assay [8] was “inactive” each time.
With `C/C=C(/C(=C/C)c1ccc(OC(C)=O)cc1)c1ccc(OC(C)=O)cc1`, the Potency in assay [10] was 13.3 µM (active). In addition, the Potency entry in assay [3], in assay [15], in [7], in [12], in assay [8] and in assay [13] was “inactive” in each case.
`CCC(C)O` (configuration not stated): the Potency result in assay [1], in assay [2], in [10], in assay [3], in assay [4] and in assay [5] was “inactive” throughout. Also, the Potency entry in assay [6], in [11], in [16], in [12], in assay [17] and in assay [8] was “inactive” throughout. The Potency result in [13] is “inactive”.
